Screens from PubChem BioAssay.
CYP2C19 inhib = blocks human cytochrome P450 2C19; P33261; CYP2C19 Supersomes, luciferin-H EGE luminescence, 30 min; inhibition, % at 5 µM; 21% of 96,000 active; AID 778;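 active = CYP2C19 inhibition above a set limit at 5 µM in the primary screen, cut at about 50% in these data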;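 note: plate controls were negative control wells for no effect and 2.5 mM tranylcypromine positive control for full effect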
CYP2C9 inhib = human CYP2C9 inhibition | P11712 | CYP2C9 Supersomes, luciferin-H conversion, luminescence | inhibition, % at 5 µM | 20% of 96,000 active;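 active = blocking of liver enzyme CYP2C9 beyond about 50% at 5 µM, limit read from the data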
Target sequence (P11712 whole entry, looked up): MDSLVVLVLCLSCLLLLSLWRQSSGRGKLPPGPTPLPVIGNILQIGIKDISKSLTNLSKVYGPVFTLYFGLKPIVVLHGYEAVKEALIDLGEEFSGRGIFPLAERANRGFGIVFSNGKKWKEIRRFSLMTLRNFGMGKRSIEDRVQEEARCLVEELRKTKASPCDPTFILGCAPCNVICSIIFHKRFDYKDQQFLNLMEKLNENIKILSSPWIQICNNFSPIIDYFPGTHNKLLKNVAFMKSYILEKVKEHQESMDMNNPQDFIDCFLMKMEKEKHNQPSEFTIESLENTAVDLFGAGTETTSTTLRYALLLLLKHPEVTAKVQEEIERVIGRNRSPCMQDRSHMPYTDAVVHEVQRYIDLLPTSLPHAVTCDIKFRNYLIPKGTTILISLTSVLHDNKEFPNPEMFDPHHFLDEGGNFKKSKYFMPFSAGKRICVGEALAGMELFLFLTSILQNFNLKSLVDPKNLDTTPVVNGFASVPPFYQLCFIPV
CYP2C19 activ = increases human CYP2C19 enzyme activity | 96,000 tested, under 10 active | activation factor at 5 µM | recombinant CYP2C19, luciferin-H EGE luminescence; stronger effect = higher value; 0 = fully inhibited enzyme, 1 = untreated enzyme;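 active = activation factor of at least 2 at 5 µM in the primary screen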;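 note: 0 = wells with 2.5 mM tranylcypromine and 1 = vehicle-only wells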
CYP2C9 act = activators of human CYP2C9; P11712; activation factor at 5 µM; 1.4% of 96,000 active; recombinant CYP2C9, luciferin-H conversion, luminescence; stronger effect = higher value; factor 1 = untreated enzyme, 0 = blocked; AID 1024;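 active = activation factor of 2 or more for CYP2C9 at a 5 µM dose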;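 note: 0 = sulfaphenazole-blocked wells and 1 = vehicle-only wells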
An asterisk follows results filed as active. The list is not random: actives were taken first. Their share in the collection is about 31%.

`CCNC(=S)NNC(=O)C(c1ccccc1)c1ccccc1` gave CYP2C19 inhib 12, CYP2C9 inhib 30, CYP2C19 activ 0.9 and CYP2C9 act 0.7.
`CCN(CC)CCCNC1CCS(=O)(=O)C1` (stereo not drawn) gave CYP2C19 inhib 3, CYP2C9 inhib -3, CYP2C19 activ 1 and CYP2C9 act 1.
`COc1ccc(-n2c(O)c(/C=N/n3cnnc3)c3ccccc3c2=O)cc1` gave CYP2C19 inhib -7, CYP2C9 inhib 75*, CYP2C19 activ 1.1 and CYP2C9 act 0.3.
Screening Cc1ccc(S(=O)(=O)N2CCN(c3cc4c(cc3[N+](=O)[O-])n(C)c(=O)n4C)CC2)cc1 returned CYP2C19 inhib 76*, CYP2C9 inhib 81*, CYP2C19 activ 0.2 and CYP2C9 act 0.2.
Screening COC(=O)c1ccc(CSc2nc3ccccc3[nH]2)o1 returned CYP2C19 inhib 81*, CYP2C9 inhib 36, CYP2C19 activ 0.2 and CYP2C9 act 0.6.
For CCOc1ccccc1NC(=O)CSc1nnc(-c2ccco2)o1 the results were CYP2C19 inhib 27, CYP2C9 inhib -29, CYP2C19 activ 0.7 and CYP2C9 act 1.3.
Screening O=C(O)C1CCCCC1C(=O)NCCCN1CCOCC1 (stereo not drawn) returned CYP2C19 inhib 12, CYP2C9 inhib 0, CYP2C19 activ 0.9 and CYP2C9 act 1.
Screening CCC(C)(C)C(=O)Nc1ccc(OC)cc1[N+](=O)[O-] returned CYP2C19 inhib 28, CYP2C9 inhib 9, CYP2C19 activ 0.7 and CYP2C9 act 0.9.
For Cc1ccc(-n2nnnc2-c2cnc(N3CCCC3)nc2C(F)(F)F)cc1 the results were CYP2C19 inhib 87*, CYP2C9 inhib 76*, CYP2C19 activ 0.1 and CYP2C9 act 0.2.
`COc1ccc(S(=O)(=O)NCCc2csc(C)n2)cc1C` gave CYP2C19 inhib 74*, CYP2C9 inhib -24, CYP2C19 activ 0.3 and CYP2C9 act 1.2.
For CCOC(=O)C1CN(S(=O)(=O)c2cccc(C(F)(F)F)c2)c2cc(CC(=O)OC)ccc2O1 (stereo not drawn) the results were CYP2C19 inhib 79*, CYP2C9 inhib 60*, CYP2C19 activ 0.2 and CYP2C9 act 0.4.
`N#Cc1cc2c(nc1SCc1cccnc1)CCCC2` gave CYP2C19 inhib 78*, CYP2C9 inhib 60*, CYP2C19 activ 0.2 and CYP2C9 act 0.4.
`c1ccc(C(c2ccccc2)N2CCN(c3nc4ccccc4n4cnnc34)CC2)cc1` gave CYP2C19 inhib -12, CYP2C9 inhib 12, CYP2C19 activ 1.1 and CYP2C9 act 0.9.
CCOc1ccc(C(=O)/C=C/c2cn(CN3CCN(C)CC3)c3ccccc23)cc1 was read as CYP2C19 inhib 62*, CYP2C9 inhib 64*, CYP2C19 activ 0.4 and CYP2C9 act 0.4.
Screening COc1ccc(Cn2c(SCC(=O)NCc3ccco3)nc3ccsc3c2=O)cc1 returned CYP2C19 inhib 45, CYP2C9 inhib 40, CYP2C19 activ 0.6 and CYP2C9 act 0.6.
For COc1ccc(N(C(C)C(=O)NC2CCCCCC2)S(C)(=O)=O)cc1 (stereo not drawn) the results were CYP2C19 inhib 31, CYP2C9 inhib 28, CYP2C19 activ 0.7 and CYP2C9 act 0.7.
Screening CCCCNC(=O)c1onc(CSc2ccc(OC)cc2)c1C(=O)O returned CYP2C19 inhib -12, CYP2C9 inhib 80*, CYP2C19 activ 1.1 and CYP2C9 act 0.2.
Screening NS(=O)(=O)c1ccc(CCNc2nc(CN3CCCCC3)nc3sc4c(c23)CCC4)cc1 returned CYP2C19 inhib 6, CYP2C9 inhib 12, CYP2C19 activ 0.9 and CYP2C9 act 0.9.
COC(=O)c1sccc1NC(=O)CSc1ccccc1NS(=O)(=O)c1ccc(F)cc1 was read as CYP2C19 inhib 27, CYP2C9 inhib 74*, CYP2C19 activ 0.7 and CYP2C9 act 0.3.
Screening O=c1[nH]c(C(F)(F)F)nc2c1nnn2Cc1ccccc1F returned CYP2C19 inhib 3, CYP2C9 inhib 31, CYP2C19 activ 1 and CYP2C9 act 0.7.
For Cc1nn(C)cc1CNC(=O)c1cnn2c(C(F)F)cc(C3CC3)nc12 the results were CYP2C19 inhib 34, CYP2C9 inhib 46, CYP2C19 activ 0.7 and CYP2C9 act 0.5.
Screening Cc1ccc(C)c(N2CCN(C(=O)c3ccc(NS(=O)(=O)c4c(C)noc4C)cc3)CC2)c1 returned CYP2C19 inhib 7, CYP2C9 inhib 97*, CYP2C19 activ 0.9 and CYP2C9 act 0.
Screening CS(=O)(=O)N(Cc1ccccc1)c1ccccc1C(=O)Nc1ccccc1C(=O)NCc1ccco1 returned CYP2C19 inhib 89*, CYP2C9 inhib 84*, CYP2C19 activ 0.1 and CYP2C9 act 0.2.
CC(=O)Oc1ccc(CCC(C)OC(C)=O)cc1 (stereo not drawn) was read as CYP2C19 inhib 10, CYP2C9 inhib 4, CYP2C19 activ 0.9 and CYP2C9 act 1.
C=CC[N+](C)(C)C/C(Cl)=C(\Cl)c1ccccc1 was read as CYP2C19 inhib -14, CYP2C9 inhib 55*, CYP2C19 activ 1.1 and CYP2C9 act 0.5.
Screening Cc1ccccc1NS(=O)(=O)c1ccc(N2CCCC2=O)cc1 returned CYP2C19 inhib 30, CYP2C9 inhib 30, CYP2C19 activ 0.7 and CYP2C9 act 0.7.
`Cc1cc2cc3c(cc2nc1SCC(=O)N1CCN(C(=O)c2ccco2)CC1)OCO3` gave CYP2C19 inhib 48, CYP2C9 inhib 80*, CYP2C19 activ 0.5 and CYP2C9 act 0.2.
`CCn1c(=O)cc(SCC(=O)NCc2ccc(C)cc2)c2ccccc21` gave CYP2C19 inhib 47, CYP2C9 inhib -68, CYP2C19 activ 0.5 and CYP2C9 act 1.7.
Cc1ccc(-n2nnnc2SCC(=O)Nc2cccc(NC(=O)c3ccco3)c2)cc1C was read as CYP2C19 inhib 50*, CYP2C9 inhib 19, CYP2C19 activ 0.5 and CYP2C9 act 0.8.
Screening COc1cc2c(C#N)c(N3CCc4ccccc4C3)nc(N)c2c(N)n1 returned CYP2C19 inhib 81*, CYP2C9 inhib 85*, CYP2C19 activ 0.2 and CYP2C9 act 0.2.
Screening COc1ccccc1NC(=O)Nc1ccc(Br)cn1 returned CYP2C19 inhib 4, CYP2C9 inhib 0, CYP2C19 activ 1 and CYP2C9 act 1.
`C#CCNc1nc(C)nc2c1nnn2Cc1ccccc1F` gave CYP2C19 inhib 52*, CYP2C9 inhib 4, CYP2C19 activ 0.5 and CYP2C9 act 1.
Screening Cc1cccc(N2CCN(S(=O)(=O)c3c(C)[nH]c(=O)[nH]c3=O)CC2)c1C returned CYP2C19 inhib 50*, CYP2C9 inhib 7, CYP2C19 activ 0.5 and CYP2C9 act 0.9.
C=CCc1cccc(CNc2nc3ccccc3n2CC)c1O was read as CYP2C19 inhib 43, CYP2C9 inhib -106, CYP2C19 activ 0.6 and CYP2C9 act 2.1*.
For COc1ccc(N(CC(=O)NC2CCCCCC2)S(=O)(=O)c2c(C)nn(C)c2C)cc1 the results were CYP2C19 inhib 33, CYP2C9 inhib 50*, CYP2C19 activ 0.7 and CYP2C9 act 0.5.
